The record followed here is PubChem BioAssay.

The source made the active and inactive calls. Unless noted, how the calls were made is not given here.

A short description of test [1]: resazurin metabolic signal in HepG2 cells – cell-based, resazurin fluorescence, 24 h, PK04 Diversity Set, profiling panel (AID 1172). Further: test concentration not given here. The following applies: HepG2 viability, higher = more signal.
The nature of test [2]: budding yeast growth changes without added modifier – OD600, strain BY4716, 24 h, basal condition, primary screen (AID 1173). The following applies: S. cerevisiae BY4716 growth, OD600, 24 h; higher = more signal, called active from +8 up or from −8 down.
The nature of test [3]: viability profiling in MM1S myeloma cells – cell-based, resazurin fluorescence, basal, 24 h, PK04 Diversity Set, profiling panel (AID 1174).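 Further: MM1S multiple myeloma cell line; test concentration not given here.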 The following applies: higher = more signal, called active from +8 up or from −8 down. (The colour change of resazurin is a common sign of viable cells or microbes.)
Test [4] deals with Dihydroorotate dehydrogenase (quinone), mitochondrial (Plasmodium falciparum (isolate 3D7)) (UniProt Q08210). As to the kind of experiment: inhibition of P. falciparum DHODH – biochemical, C-terminal His tag, absorbance 600 nm, primary screen (AID 1175).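 Further: recombinant parasite enzyme with a five histidine tag at its C terminus; test concentration not given here.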 The following applies: PfDHODH enzyme, DCIP absorbance 600 nm; higher = more signal, called active from +8 up or from −8 down.

A short description of test [5]: inhibition of PAO1 biofilm formation – strain PAO1, LB-PBS medium, absorbance 600 nm, primary screen (AID 1176). Further: test concentration not given here. The following applies: P. aeruginosa PAO1 growth/biofilm, A600, 12 h; higher = more signal.
Test [6] in a line: growth modulation of vineyard yeast isolate – strain RM11-1a, OD600, basal, 24 h, primary screen (AID 1177).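 Further: cultures grown under basal conditions with no added stressor; test concentration not given here.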 The following applies: S. cerevisiae RM11-1a growth, OD600, 24 h; higher = more signal, called active from +8 up or from −8 down.
Test [7] is described as follows: growth of efflux-deficient E. coli DRC39 – strain DRC39, OD650, 24 h, E. coli filamentation inducers, primary screen (AID 1178).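 Further: growth measured as culture turbidity by optical density at 650 nm; test concentration not given here.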 The conditions noted are these: E. coli DRC39 acrAB, higher = more signal, called active from +8 up or from −8 down.
A short description of test [8]: growth of efflux-deficient E. coli DRC39 – strain DRC39, OD650, 48 h, E. coli filamentation inducers, primary screen (AID 1179).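 Further: screen aims at cell division blockers that make cells filament.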 The following applies: E. coli DRC39 delta-acrAB growth, higher = more signal, called active from +8 up or from −8 down.
Test [9] can be described thus: viability profiling in RPMI8226 myeloma cells – cell-based, resazurin fluorescence, basal, 24 h, PK04 Diversity Set, profiling panel (AID 1180).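 Further: RPMI8826 multiple myeloma cell line at 5000 cells per well; test concentration not given here.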 The following applies: higher = more signal.
For test [10], the target named is E3 ubiquitin-protein ligase XIAP (Homo sapiens) (UniProt P98170). The experiment in a line: small molecules binding XIAP protein – biophysical, small-molecule microarray, fluorescence 635 nm, primary screen (AID 1181).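 Further: score merges 667 nm emission and signal to noise over triplicate slides.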 The conditions noted are these: higher = more signal.
Sequence of E3 ubiquitin-protein ligase XIAP (Homo sapiens) (P98170 whole entry, looked up): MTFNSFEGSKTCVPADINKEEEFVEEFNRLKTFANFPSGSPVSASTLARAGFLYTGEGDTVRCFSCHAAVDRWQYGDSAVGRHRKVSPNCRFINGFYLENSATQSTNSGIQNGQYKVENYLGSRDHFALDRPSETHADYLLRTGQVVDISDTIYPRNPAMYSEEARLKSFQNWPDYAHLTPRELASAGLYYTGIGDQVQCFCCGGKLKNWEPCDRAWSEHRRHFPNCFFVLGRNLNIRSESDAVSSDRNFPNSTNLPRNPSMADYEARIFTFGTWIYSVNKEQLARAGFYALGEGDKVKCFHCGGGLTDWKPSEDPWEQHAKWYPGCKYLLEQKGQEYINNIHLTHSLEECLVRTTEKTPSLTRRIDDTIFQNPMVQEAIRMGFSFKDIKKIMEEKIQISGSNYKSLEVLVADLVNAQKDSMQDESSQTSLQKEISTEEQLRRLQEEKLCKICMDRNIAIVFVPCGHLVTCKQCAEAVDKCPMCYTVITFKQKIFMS

Sequence of Dihydroorotate dehydrogenase (quinone), mitochondrial (Plasmodium falciparum (isolate 3D7)) (Q08210 whole entry, looked up): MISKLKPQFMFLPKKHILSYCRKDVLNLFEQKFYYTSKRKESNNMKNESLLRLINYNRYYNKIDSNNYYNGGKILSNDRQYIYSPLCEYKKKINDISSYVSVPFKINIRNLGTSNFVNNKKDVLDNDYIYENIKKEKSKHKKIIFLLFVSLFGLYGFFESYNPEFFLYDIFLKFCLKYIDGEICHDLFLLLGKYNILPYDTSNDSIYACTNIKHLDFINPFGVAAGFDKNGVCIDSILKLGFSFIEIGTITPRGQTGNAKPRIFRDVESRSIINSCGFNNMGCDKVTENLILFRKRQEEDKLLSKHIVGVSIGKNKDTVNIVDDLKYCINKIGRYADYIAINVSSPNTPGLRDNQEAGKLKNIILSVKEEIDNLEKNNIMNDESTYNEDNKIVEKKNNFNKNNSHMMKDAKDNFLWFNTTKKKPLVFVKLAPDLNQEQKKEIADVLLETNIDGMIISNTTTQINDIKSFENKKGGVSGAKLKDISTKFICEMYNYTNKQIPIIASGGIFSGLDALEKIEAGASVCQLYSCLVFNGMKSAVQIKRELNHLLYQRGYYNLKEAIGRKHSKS

Consider `CCc1cc2c(nc1CC)CCN(CCC(C)=NO[C@@H]1O[C@H](COC(C)=O)[C@@H](OC(C)=O)[C@H](OC(C)=O)[C@H]1OC(C)=O)C2`, for which the z-score in test [1] was -0.11; in [2], -0.334 (inactive); in test [3] it was 0.164 (inactive); in test [5] it was -0.585 (inactive); in test [6], -0.567 (inactive); in test [7], -1.25 (inactive). Also, the values for the z-score in test [8] and in test [9] were -1.82 (inactive) and -0.387, respectively. For the same molecule, the composite z-score in [4] was -2.7 (inactive); in test [10], 0.0825.
As to `COC(OC)[C@@H](C)[C@H](OC)[C@@H](C)[C@H](OC)c1ccccc1`, the z-score in test [1] was -0.634; in test [2], -1.31 (inactive); in [3], -2.8 (inactive); in [5], 0.912 (inactive); in test [6], -1.02 (inactive); in [7] it was 0.366 (inactive). Further, the figures for the z-score in test [8] and in [9] were -0.0254 (inactive) and -0.466, respectively. The composite z-score in test [4] was -2.36 (inactive); in test [10], -0.138.
In the case of `CCCNC(=O)OC[C@H]1O[C@H](CCON=C2C[C@@H](O)[C@@H](O)[C@@H]3[C@@H]4C(=O)N(CC)C(=O)[C@@H]4CC[C@@H]23)C=C[C@@H]1Oc1ccc(OC)cc1`, the z-score is -0.57 in test [1]; 0.0913 (inactive) in test [2]; -0.791 (inactive) in test [3]; 0.429 (inactive) in [5]; -0.32 (inactive) in [6]; 0.74 (inactive) in test [7]. Besides, the z-score was 0.658 (inactive) in test [8] and -1.02 in [9]. Further, the composite z-score in test [4] is -0.384 (inactive); in test [10] it was -0.281.
Regarding `CC(C)=CCCC(C)=CCON=C1[C@H]2CCn3c(=O)n(-c4ccccc4)c(=O)n3[C@H]2[C@H](O)[C@@H]2O[C@H]12`, the z-score in test [1] is -0.792; in test [2], -3.89 (inactive); in test [3], -2.7 (inactive); in test [5], 0.717 (inactive); in test [6], -0.0881 (inactive); in test [7], -0.611 (inactive). Moreover, the z-score was 0.092 (inactive) in test [8] and -2.03 in test [9]. For the same molecule, the results for the composite z-score in test [4] and in [10] were -0.197 (inactive) and 0.293, respectively.
With `CC(C)[C@@H](OCc1ccccc1)[C@H](C)CON=C1[C@H]2CCn3c(=O)n(-c4ccccc4)c(=O)n3[C@H]2[C@H](O)[C@@H]2O[C@H]12`, the z-score is -0.486 in test [1]; -1.96 (inactive) in [2]; -0.704 (inactive) in test [3]; -0.348 (inactive) in [5]; -0.402 (inactive) in test [6]; 0.961 (inactive) in [7]. Besides, the figures for the z-score in test [8] and in test [9] were 0.876 (inactive) and -0.789, respectively. The figures for the composite z-score in test [4] and in test [10] were -1.78 (inactive) and -0.193, respectively.
As for `C=CC[C@@H]1C=C[C@H](ON=CC[C@@H]2C=C[C@H](OC(C)=O)[C@@H](COC(C)=O)O2)[C@@H](CO)O1`, the z-score in test [1] was 0.083; in [2] it was 0.365 (inactive); in [3] it was -1.23 (inactive); in test [5] it was -0.242 (inactive); in test [6] it was 0.879 (inactive); in test [7], 0.879 (inactive). Moreover, the values for the z-score in [8] and in [9] were 0.984 (inactive) and -0.687, respectively. In addition, the composite z-score is -0.84 (inactive) in test [4] and -0.158 in test [10].
As to `CCOC(=O)[C@H](CC(C)C)NC(=O)CCC1CC(OC(=O)NCCc2ccc(F)cc2)CC2(CCCC(COC(=O)NCc3cccc4ccccc34)O2)O1` (stereo not given in full), the z-score is 0.682 in test [1]; -1.9 (inactive) in [2]; 1.28 (inactive) in test [3]; 0.168 (inactive) in test [5]; -0.186 (inactive) in test [6]; 0.424 (inactive) in [7]. The z-score in [8] was -0.435 (inactive); in test [9], 1.3. In addition, the values for the composite z-score in [4] and in test [10] were 0.0103 (inactive) and -0.0939, respectively.
On to `C[C@@H]1C=CCC(=O)OC[C@H](C)C(=O)N[C@@H](Cc2ccccc2)C(=O)OC1`, for which the z-score in [1] is -0.42; in [2] it was -1.13 (inactive); in test [3], 0.489 (inactive); in [5], -0.355 (inactive); in test [6] it was -0.868 (inactive); in [7] it was 0.0826 (inactive). Also, the z-score in [8] is -0.0419 (inactive); in test [9], 0.394. Moreover, the composite z-score in test [4] is -2.99 (inactive); in test [10], -0.0669.
For `C#CCCCON=C1[C@H]2CCn3c(=O)n(Cc4cc5c(cc4Cl)OCO5)c(=O)n3[C@H]2[C@H](O)[C@@H]2O[C@H]12`, the z-score in test [1] was -0.242; in test [2], 0.606 (inactive); in [3] it was -0.16 (inactive); in test [5], -0.106 (inactive); in test [6], 0.432 (inactive); in test [7], 0.313 (inactive). For the same molecule, the figures for the z-score in test [8] and in test [9] were -0.506 (inactive) and 0.0334, respectively. Also, the composite z-score was 0.605 (inactive) in test [4] and -0.168 in [10].
Turning to `CC(CCN1CCCCc2nc(C)c(C)cc21)=NOC[C@@H](O)[C@H]1O[C@@H]2OC(C)(C)O[C@@H]2[C@H]1O`, the z-score in test [1] was -0.825; in [2], -0.546 (inactive); in test [3], -1.03 (inactive); in test [5] it was 0.335 (inactive); in test [6], -0.382 (inactive); in test [7], 0.78 (inactive). Besides, the z-score in test [8] is -0.887 (inactive); in test [9], -0.216. Moreover, the composite z-score in [4] is -0.183 (inactive); in test [10] it was -0.0323.
`COc1ccc(O[C@H]2C=C[C@@H](c3ccccc3)O[C@@H]2CON=C(C)CCN2CCCc3nc(C)c(C)cc32)cc1`: the z-score is 0.165 in [1]; -0.855 (inactive) in [2]; -0.662 (inactive) in test [3]; 0.699 (inactive) in test [5]; -0.351 (inactive) in [6]; -0.321 (inactive) in test [7]. Besides, the z-score in test [8] was -0.112 (inactive); in [9], -0.164. For the same molecule, the composite z-score in [4] is -0.752 (inactive); in test [10], 2.22.
`CC(=O)OC[C@H]1O[C@H](C#CCCc2ccccc2)C=C[C@@H]1OC(C)=O`: the z-score in test [1] is -0.403; in [2], -1.17 (inactive); in test [3], -0.841 (inactive); in [5], -0.0691 (inactive); in test [6] it was 0.702 (inactive); in test [7] it was 0.551 (inactive). Further, the z-score in test [8] was -0.406 (inactive); in test [9], -0.0728. The composite z-score in [4] was -0.419 (inactive); in test [10], -0.105.
